Assay outcomes (PubChem BioAssay)
Compounds with a hit are over-represented: about 19% of the library has one in this group of screens.
Cycloheximide cs: counter-screen hit for Shiga toxin inhibitors, cycloheximide. max response, %. 12% of 300,000 active. AID 2314. cell reporter, cycloheximide protein synthesis inhibition counterscreen; in the data active = max response mostly above about 13%, no sharp cut-off; inactive = mostly below about 14%; note: read at 38.3 µM for the half of the compounds with a filed dose
Pf growth 96h: P. falciparum growth inhibition at 96 hour, primary screen for plastid delayed-death inhibitors; P. falciparum luciferase reporter growth, 96 h; Potency, µM (doses to about 28.7 µM), usual class: inhibitors; 6.9% of 320,000 active; AID 504834
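Delayed-death screen, second-generation endpoint: infected erythrocytes, 2% hematocrit, 0.05% parasitemia final; 96 hours at 37 C, 5% CO2; luciferase detection reagent; luminescence decrease equals reduced growth.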
Shiga inhibitor: Shiga toxin inhibition | 9.2% of 290,000 active | inhibition, % at 38.7 µM | Vero cells, Shiga toxin protein synthesis inhibition reporter; in the data active = inhibition mostly above about 28%, no sharp cut-off; inactive = mostly below about 43%
LASV entry inh: blocks Lassa virus binding to or entry into cells; Potency, µM (doses to about 37.9 µM), hits mostly inhibitors; Lassa virus pseudotype entry inhibition, cell reporter; AID 540256; 1.2% of 300,000 active; calls by dose curve; tested in HEK293 cells; note: nearly all actives have a fitted effect of over 50% in size
Marburg entry inh: blocks Marburg virus binding to or entry into cells; Marburg virus pseudotyped entry inhibition, cell reporter; Potency, µM (series often up to 37.8 µM), most hits filed as inhibitors; 1.8% of 300,000 active; calls by dose curve; tested in HEK293 cells
Pf growth 48h: inhibits P. falciparum growth in the first generation, 48 h. P. falciparum luciferase growth in erythrocytes, 48 h. Potency, µM (series often up to 28.7 µM), hits mostly inhibitors. 5.9% of 310,000 active
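Growth was read as firefly luciferase luminescence after a 48 h, 37 C, 5% CO2 exposure of compounds to reporter-bearing P. falciparum cultures (0.1% parasitemia, 2% hematocrit final) in Albumax-supplemented RPMI 1640.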
Numbers stand for hits; i = inactive; ? = inconclusive; nt = no result shown. Unless noted, calls come from the whole dose curve; as a rule, active = well fitted inhibition curve with a large enough effect; inconclusive = small, poorly fitted or top-dose-only effect, or another doubt; inactive = no such curve, though single readings can be large or run the other way.

SMILES	Cycloheximide cs	Pf growth 96h	Shiga inhibitor	LASV entry inh	Marburg entry inh	Pf growth 48h
COC(=O)c1ccsc1NC(=O)CCc1ccccc1	48	i	65	nt	nt	i
CC1CC(C)CN(S(=O)(=O)c2ccc(NC(=O)C3CSC4(C)CCC(=O)N34)cc2)C1 (stereo not drawn)	nt	9.3µM	nt	?	i	?
CN(C)c1nc(N(C)C)nc(N(C#N)Cc2ccc(Cl)cc2)n1	i	i	i	nt	nt	?
CCn1c(SCC(=O)N/N=C/c2ccc(C)s2)nc2ccccc21	i	i	i	i	2.6µM	i
CC(=O)c1cccc(NC(=S)NC(=O)C(C)C)c1	i	i	i	i	i	i
NC(=S)Nc1cccc2cnccc12	i	i	i	i	i	i
O=C(N/N=C/c1ccc(O)cc1O)NC12CC3CC(CC(C3)C1)C2	23.7	i	33.0	?	i	?
Fc1cccc2sc(Nc3nc4ccccc4s3)nc12	56	i	69	?	?	i
O=C(O)C1CCCCC1C(=O)NCCc1ccc(F)cc1 (stereo not drawn)	i	9.3µM	i	i	i	i
c1ccc(-c2nnc(SCC3CCCO3)nc2-c2ccccc2)cc1 (stereo not drawn)	i	?	i	i	i	?
Cc1cnc(C(=O)OC(C(=O)Nc2cc(C(F)(F)F)ccc2Cl)c2ccccc2)cn1 (stereo not drawn)	i	10µM	i	i	i	15µM
CCOC(=O)Cc1csc(NC(=O)C(C)(C)CC)n1	31	?	51	i	i	nt
CCCCN1C(=O)C(NC(=O)C2CC2)(C(F)(F)F)C2=C1CC(C)(C)CC2=O (stereo not drawn)	i	i	i	i	?	i
Nc1nnc(-c2ccc(Cl)cc2Cl)s1	23.2	i	57.7	?	i	i
COc1ccc(NS(=O)(=O)c2cc(NC(=O)/C=C/c3cccs3)ccc2N2CCOCC2)cc1	i	7.4µM	i	?	?	?
COc1ccc(-c2nc3ccccc3c(=O)o2)cc1OC	i	i	i	i	i	i
COc1ccccc1Nc1nc(-c2sc(NC(=O)c3cccc(Cl)c3)nc2C)cs1	14	9.3µM	i	nt	nt	?
CC(C)(C)c1nnc(NC(=O)Cc2ccccc2[N+](=O)[O-])s1	i	i	i	i	i	i
CC(C)(C)C(=O)[C@@H]1[C@@H]2C(=O)N(C3CCCCC3)C(=O)[C@@H]2[C@H]2c3ccccc3C=CN12	i	15µM	i	i	i	nt
Cc1nc(NC(=O)c2ccc(Br)o2)ccc1Br	36.1	i	63.1	nt	nt	i
O=c1[nH]c(O)c(/C=C2/C=CC(c3cc(Cl)ccc3Cl)=N2)c(=O)[nH]1	i	i	i	13µM	?	i
O=c1[nH]c(C2CC2)nc2sc3c(c12)CCCC3	i	i	i	i	i	i
COCCNC(=S)N/N=C(\C)c1ccccc1O	30.6	?	94.4	i	?	2.94µM
CC(NC(=O)CNC(=O)OCc1ccccc1)C(=O)N1CC(O)CC1C(=O)OCc1ccccc1 (stereo not drawn)	i	?	i	i	i	i
CCOc1cc(Cl)c(S(=O)(=O)NCc2cccnc2)cc1Cl	i	i	i	i	i	i
SMILES	Cycloheximide cs	Pf growth 96h	Shiga inhibitor	LASV entry inh	Marburg entry inh	Pf growth 48h
O=C(NCc1cccnc1)C12CC3CC(CC(Cl)(C3)C1)C2	i	?	16.0	i	?	?
O=C(NNC1CC(=O)N(c2ccccc2)C1=O)c1cccnc1 (stereo not drawn)	i	i	i	i	i	i
COc1ccc(N2CCN(Cc3nc4c(c(=O)[nH]c(=O)n4C)n3Cc3ccccc3)CC2)cc1	nt	nt	nt	i	i	nt
Cc1ccc(NC(=S)Nc2cccc3cnccc23)cc1C	32	?	i	?	?	?
CCOC(=O)Cc1nn(Cc2ccccc2)c(=O)c2ccccc12	i	i	i	i	i	i
Oc1ccc2ccccc2c1/C=N/c1nc2c(s1)CCCC2	13.6	i	i	?	i	nt
CCc1cccc(CC)c1NC(=O)COC(=O)c1ccccc1-c1nc2ccccc2s1	i	?	i	i	?	i
COc1cc2nc(C3CCC3)nc(N3CCN(c4ccccn4)CC3)c2cc1OC	i	?	i	?	?	?
CCCCOC(=O)c1ccc(NC(=O)c2ccccc2OC)cc1	i	?	29	?	?	i
CCOc1ccccc1OCCn1nc2ccccc2n1	i	?	i	i	i	i
c1ccc(-c2noc(-c3cccnc3)n2)cc1	32.8	11.7µM	98.9	?	i	i
Clc1ccc(-c2nc(-c3cc4cc(Cl)ccc4o3)cs2)cc1	i	i	i	nt	nt	i
